Experimental data taken from ChEMBL document CHEMBL3988442, “University of Dundee, Small-Polar-MMV Screening Library” (2021).
For some assays here: Results with a measured potency or affinity are listed apart.

Tests used:
Design in all cases: scale not given: direction of the effect not stated beside the values
[1] = target: Protein translocase subunit SecA (Escherichia coli (strain K12)) (UniProt P10408); assay: Assay to Identify E. coli SecA ATPase Inhibitors; assay type: functional; settings: 30 µM
[2] = target: T1, Ubiquitin-activating enzyme e1, putative (Leishmania donovani (strain BPK282A1)) (UniProt E9BSI1); assay: Leishmania donovani Ubiquitin Activating Enzyme (LdE1); assay type: functional; settings: 30 µM
T1 sequence (whole entry): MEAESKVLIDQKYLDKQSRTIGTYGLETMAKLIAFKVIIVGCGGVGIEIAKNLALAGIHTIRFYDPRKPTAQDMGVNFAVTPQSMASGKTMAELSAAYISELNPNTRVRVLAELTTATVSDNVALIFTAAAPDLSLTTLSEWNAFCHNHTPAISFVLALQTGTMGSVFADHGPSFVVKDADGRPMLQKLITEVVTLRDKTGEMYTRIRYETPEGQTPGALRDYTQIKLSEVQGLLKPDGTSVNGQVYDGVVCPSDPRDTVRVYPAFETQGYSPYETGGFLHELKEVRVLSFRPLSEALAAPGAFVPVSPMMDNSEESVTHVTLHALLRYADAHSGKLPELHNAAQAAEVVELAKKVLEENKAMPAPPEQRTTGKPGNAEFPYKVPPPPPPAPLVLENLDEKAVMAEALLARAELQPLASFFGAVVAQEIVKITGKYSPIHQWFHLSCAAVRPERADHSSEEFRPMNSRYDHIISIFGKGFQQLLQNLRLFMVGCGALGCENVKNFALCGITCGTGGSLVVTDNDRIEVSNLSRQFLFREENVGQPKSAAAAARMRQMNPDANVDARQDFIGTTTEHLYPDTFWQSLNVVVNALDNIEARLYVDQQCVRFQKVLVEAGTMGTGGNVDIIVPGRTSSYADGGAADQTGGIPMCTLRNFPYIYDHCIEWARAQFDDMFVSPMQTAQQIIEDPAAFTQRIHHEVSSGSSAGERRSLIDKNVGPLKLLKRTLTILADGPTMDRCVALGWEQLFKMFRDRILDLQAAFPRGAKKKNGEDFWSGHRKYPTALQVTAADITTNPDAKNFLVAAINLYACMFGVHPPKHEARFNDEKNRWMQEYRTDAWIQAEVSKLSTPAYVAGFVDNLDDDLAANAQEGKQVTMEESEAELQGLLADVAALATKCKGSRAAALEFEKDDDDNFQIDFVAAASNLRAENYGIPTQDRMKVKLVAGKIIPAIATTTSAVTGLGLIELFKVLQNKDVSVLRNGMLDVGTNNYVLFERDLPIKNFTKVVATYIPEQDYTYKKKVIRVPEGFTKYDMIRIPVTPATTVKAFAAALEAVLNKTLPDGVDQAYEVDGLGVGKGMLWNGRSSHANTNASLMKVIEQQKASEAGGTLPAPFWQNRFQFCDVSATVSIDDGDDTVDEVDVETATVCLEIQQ

[3] = target: AMP-activated protein kinase, AMPK (Homo sapiens) (UniProt P54646+O43741+P54619+Q9UGJ0+Q9Y478+Q13131+Q9UGI9); assay: AMP-dependent Kinase enzyme assay. An in vitro enzyme assay that detects ADP turnover that is directly proportional to AMPK activity. This uses naive AMPK that is activated during the assay with MK-8722; assay type: functional; settings: 30 µM
[4] = target: Sialic acid-binding Ig-like lectin 9 (Homo sapiens) (UniProt Q9Y336); assay: Hs-Siglec9 ALPHAscreen SOP 20170721; settings: 10 µM
Trypanosoma cruzi = assay: Trypanosoma cruzi phosphomannomutase and mannose-1-phosphate guanylyltransferase assay; assay type: functional; settings: 10 µM
[5] = target: T2, Arginase-2, mitochondrial (Homo sapiens) (UniProt P78540); assay: in vitro enzyme assay to detect the production of urea directly proportional to the activity of Arginase II; assay type: functional; settings: 33.3 µM; also: in the data most compounds retested in dose-response had high values
T2 sequence (whole entry): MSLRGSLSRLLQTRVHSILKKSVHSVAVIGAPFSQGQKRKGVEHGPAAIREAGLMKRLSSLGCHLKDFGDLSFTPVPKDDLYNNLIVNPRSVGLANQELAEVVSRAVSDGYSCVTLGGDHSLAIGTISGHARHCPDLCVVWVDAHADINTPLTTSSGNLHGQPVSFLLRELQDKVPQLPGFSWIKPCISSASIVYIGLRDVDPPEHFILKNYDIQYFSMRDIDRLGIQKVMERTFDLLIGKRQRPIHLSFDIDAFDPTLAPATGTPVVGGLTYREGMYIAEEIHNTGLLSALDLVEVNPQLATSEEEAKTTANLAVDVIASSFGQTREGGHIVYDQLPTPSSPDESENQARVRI

[6] = target: T3, Proteasome subunit beta (Trypanosoma cruzi) (UniProt O96673); assay: Trypanosoma cruzi proteasome chymotrypsin-like activity (TcProtChymo) assay.; also: in the data most compounds retested in dose-response had high values; assay type: functional; settings: 9.37 µM
T3 sequence (whole entry): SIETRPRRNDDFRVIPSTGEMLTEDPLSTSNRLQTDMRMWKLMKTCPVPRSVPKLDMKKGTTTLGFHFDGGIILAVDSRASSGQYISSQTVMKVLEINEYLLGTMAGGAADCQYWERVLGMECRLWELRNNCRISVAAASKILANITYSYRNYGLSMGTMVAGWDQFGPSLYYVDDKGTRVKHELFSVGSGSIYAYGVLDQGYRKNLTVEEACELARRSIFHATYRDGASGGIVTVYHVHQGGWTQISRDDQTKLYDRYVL

Homo sapiens = species on record: Homo sapiens; assay: To identify inhibition of the IFN signalling (Jak-Stat) pathway via expression of an eGFP reporter gene under the control of an IFN-stimulated response element (ISRE) containing MxA promoter.; assay type: functional; settings: 30 µM
[7] = target: T4, Tyrosyl-tRNA synthetase, putative (Trypanosoma cruzi (strain CL Brener)) (UniProt Q4DSP6); assay: Trypanosoma cruzi tyrosyl tRNA synthetase (TcYRS) _High Tyrosine SOP; assay type: functional; settings: 30 µM; also: in the data most compounds retested in dose-response had high values
T4 sequence (whole entry): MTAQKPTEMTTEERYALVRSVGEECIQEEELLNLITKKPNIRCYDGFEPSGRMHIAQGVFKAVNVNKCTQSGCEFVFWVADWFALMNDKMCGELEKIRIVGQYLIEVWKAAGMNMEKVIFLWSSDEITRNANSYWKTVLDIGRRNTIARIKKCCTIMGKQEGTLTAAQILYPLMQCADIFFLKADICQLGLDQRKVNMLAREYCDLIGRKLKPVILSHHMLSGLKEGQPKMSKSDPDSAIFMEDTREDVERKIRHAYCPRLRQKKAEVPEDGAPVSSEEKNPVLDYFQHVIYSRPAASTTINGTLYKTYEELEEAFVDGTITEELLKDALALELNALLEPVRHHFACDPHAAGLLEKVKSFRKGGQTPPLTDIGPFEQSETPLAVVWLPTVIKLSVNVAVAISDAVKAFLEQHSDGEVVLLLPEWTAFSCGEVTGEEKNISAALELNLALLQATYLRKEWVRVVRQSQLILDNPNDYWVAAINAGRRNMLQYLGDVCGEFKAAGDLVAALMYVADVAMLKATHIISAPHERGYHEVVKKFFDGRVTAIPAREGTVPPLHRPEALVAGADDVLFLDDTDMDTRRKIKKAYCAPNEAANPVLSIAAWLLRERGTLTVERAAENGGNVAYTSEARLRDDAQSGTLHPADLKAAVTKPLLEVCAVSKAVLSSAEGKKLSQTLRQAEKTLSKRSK

[8] = target: T4, Tyrosyl-tRNA synthetase, putative (Trypanosoma cruzi (strain CL Brener)); assay: Trypanosoma cruzi tyrosyl tRNA synthetase (TcYRS) SOP; assay type: functional; settings: 30 µM
[9] = target: Chromo domain-containing protein 1 (Saccharomyces cerevisiae (strain ATCC 204508 / S288c) (Baker's yeast)) (UniProt P32657); assay: ScCHD-1 Enzyme Inhibition Assay; assay type: functional; settings: 30 µM; also: in the data most compounds retested in dose-response had high values
Chromo domain-containing protein 1 (Saccharomyces cerevisiae (strain ATCC 204508 / S288c) (Baker's yeast)), sequence (P32657 whole entry, the tested form may be a part): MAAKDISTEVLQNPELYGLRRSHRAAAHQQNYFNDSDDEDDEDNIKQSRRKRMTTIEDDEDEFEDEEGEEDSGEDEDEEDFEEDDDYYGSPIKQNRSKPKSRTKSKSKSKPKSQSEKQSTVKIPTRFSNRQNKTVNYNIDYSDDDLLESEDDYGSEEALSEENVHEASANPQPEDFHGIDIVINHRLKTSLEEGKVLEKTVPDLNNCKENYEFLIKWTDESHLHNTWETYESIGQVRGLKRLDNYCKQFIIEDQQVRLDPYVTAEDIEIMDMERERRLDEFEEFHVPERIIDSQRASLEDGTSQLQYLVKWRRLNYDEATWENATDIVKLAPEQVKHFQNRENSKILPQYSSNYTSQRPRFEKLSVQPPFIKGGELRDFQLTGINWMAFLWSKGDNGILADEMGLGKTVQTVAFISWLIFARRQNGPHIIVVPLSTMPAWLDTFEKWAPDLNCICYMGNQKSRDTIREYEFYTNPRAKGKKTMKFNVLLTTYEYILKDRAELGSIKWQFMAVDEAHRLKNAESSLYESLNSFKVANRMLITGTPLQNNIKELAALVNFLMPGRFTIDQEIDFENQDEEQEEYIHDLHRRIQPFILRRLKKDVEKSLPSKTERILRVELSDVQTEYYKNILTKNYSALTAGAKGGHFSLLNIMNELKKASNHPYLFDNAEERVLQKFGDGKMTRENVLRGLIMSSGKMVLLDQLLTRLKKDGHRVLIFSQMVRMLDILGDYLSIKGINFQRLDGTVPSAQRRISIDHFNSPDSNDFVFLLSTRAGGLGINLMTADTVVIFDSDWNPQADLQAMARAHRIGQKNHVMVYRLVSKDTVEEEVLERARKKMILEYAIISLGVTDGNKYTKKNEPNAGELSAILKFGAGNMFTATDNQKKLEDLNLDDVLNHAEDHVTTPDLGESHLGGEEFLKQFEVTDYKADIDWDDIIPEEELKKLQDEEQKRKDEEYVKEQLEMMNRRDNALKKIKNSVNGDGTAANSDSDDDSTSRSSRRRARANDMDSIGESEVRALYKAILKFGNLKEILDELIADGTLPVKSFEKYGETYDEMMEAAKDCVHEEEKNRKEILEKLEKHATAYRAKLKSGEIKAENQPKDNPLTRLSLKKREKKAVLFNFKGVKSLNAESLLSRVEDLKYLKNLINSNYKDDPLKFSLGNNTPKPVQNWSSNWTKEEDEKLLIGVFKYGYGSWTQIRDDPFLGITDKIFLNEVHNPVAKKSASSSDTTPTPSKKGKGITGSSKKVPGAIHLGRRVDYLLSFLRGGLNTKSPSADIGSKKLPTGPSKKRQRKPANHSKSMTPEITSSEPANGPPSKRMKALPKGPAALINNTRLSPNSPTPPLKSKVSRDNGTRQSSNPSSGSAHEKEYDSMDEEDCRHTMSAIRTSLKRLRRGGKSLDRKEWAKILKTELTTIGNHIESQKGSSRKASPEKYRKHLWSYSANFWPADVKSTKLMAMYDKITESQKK

Sialic acid-binding Ig-like lectin 9 (Homo sapiens), sequence (Q9Y336 whole entry): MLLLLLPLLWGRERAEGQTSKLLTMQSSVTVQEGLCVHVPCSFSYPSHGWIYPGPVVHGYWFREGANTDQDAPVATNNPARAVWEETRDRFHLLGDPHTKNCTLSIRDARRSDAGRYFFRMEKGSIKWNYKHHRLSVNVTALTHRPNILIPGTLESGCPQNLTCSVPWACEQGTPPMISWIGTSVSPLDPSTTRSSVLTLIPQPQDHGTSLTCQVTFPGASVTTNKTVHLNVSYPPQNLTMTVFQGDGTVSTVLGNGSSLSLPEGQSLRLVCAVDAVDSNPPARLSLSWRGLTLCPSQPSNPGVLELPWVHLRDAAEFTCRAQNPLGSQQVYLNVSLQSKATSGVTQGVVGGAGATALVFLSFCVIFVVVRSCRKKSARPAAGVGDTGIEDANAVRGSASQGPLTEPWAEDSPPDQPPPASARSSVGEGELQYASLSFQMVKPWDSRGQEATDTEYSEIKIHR
Protein translocase subunit SecA (Escherichia coli (strain K12)), sequence (P10408 whole entry): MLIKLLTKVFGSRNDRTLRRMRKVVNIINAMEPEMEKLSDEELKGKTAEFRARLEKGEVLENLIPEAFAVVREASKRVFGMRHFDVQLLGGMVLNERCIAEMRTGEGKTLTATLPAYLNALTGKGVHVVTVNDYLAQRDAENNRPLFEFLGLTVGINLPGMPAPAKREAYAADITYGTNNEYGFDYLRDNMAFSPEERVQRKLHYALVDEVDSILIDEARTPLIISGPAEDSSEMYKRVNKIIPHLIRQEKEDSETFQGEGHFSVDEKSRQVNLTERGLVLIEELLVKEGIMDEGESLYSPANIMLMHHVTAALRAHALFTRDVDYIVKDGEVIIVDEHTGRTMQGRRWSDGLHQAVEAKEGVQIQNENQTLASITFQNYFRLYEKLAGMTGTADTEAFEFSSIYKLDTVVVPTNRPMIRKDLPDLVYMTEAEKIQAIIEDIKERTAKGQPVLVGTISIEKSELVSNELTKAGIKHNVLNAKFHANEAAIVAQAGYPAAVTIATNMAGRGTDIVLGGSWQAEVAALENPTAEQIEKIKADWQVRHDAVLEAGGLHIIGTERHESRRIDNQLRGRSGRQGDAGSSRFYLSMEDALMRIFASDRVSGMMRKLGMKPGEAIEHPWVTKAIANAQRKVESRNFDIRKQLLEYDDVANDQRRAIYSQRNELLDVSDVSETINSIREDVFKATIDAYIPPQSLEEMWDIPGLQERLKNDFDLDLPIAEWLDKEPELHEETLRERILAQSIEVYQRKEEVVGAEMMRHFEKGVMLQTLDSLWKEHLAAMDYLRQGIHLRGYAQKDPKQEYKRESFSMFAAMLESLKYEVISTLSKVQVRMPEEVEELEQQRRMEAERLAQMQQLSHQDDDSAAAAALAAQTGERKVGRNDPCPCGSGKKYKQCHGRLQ

Compound	Percent Effect [1] [%]	Percent Effect [2] [%]	Percent Effect [3] [%]	Percent Effect [4] [%]	Percent Effect (Trypanosoma cruzi) [%]	Percent Effect [5] [%]	Percent Effect [6] [%]	Percent Effect (Homo sapiens) [%]	Percent Effect [7] [%]	Percent Effect [8] [%]	Percent Effect [9] [%]
CC(C)c1ccc(OCCC(=O)N2CCC(CC(N)=O)CC2)cc1	-3.21	5.26	5.06	6.24	6.58	-2.68	11	5.75	4.41	12.2	-9.8
CC(NC(=O)NCCCn1cncn1)c1ccc2c(c1)OCCO2 (stereo unspecified)	-1.3	18.9	-2.43	0.133	-3.81	-1.66	14.2	6.17	2.97	15.8	-2.48
Cn1ccnc1CNC1CCCN(Cc2noc(C3CC3)n2)C1 (stereo unspecified)	-1.62	0	-11.6	4.95	2.9	3.81	13.8	1.96	10.1	17.1	-3.57
c1cnc(N2CCOC3(CCN(CC4CCCCC4)CC3)C2)nc1	0.617	13.3	14.1	-0.802	-5.12	-2.1	14.7	10.1	5.32	11.5	-3.47
COCc1nc(C(=O)N2CCCC2c2c(C)nn(C)c2C)cs1 (stereo unspecified)	-0.948	-3.8	3.43	1.97	-1.33	0.645	-0.172	12	3.12	5.06	2.98
CC(C)(C(=O)NCC(N)=O)c1ccccc1F	-2.75	-1.39	-0.917	-6.27	-3.98	-17.7	6.67	-3.33	2.1	0	-1.29
COc1ccc(C(=O)N2CCCC2c2ccco2)cc1OC (stereo unspecified)	2.38	2.6	-1.48	-11.9	-4.24	-1.94	14.8	9.23	3.17	8.97	-10.7
O=C(c1ccncc1)N1CCCn2c(CN3CCCCC3)nnc2C1	-3.23	2.67	9.49	2.61	4.13	-5.36	5.9	-3.57	5.32	-1.28	1.13
O=C(NCc1cccnc1)C1=NN(c2ccccc2)C(=O)CN1	-0.966	18.9	8.77	14.9	0.293	26.1	15	-2.67	6.45	18.5	-8.57
Cn1nc(C2CCCN(C(=O)CO)C2)cc1O (stereo unspecified)	-4.16	-6.76	-113	-1.22	-3.75	-0.232	1.4	-6.44	-6.45	-9.09	-2.64
O=C(CSCC1CC1)N1CCCC(c2nccn2Cc2ccncc2)C1 (stereo unspecified)	-2.74	15.3	-12.9	10.9	2.62	2.65	7.37	-2.75	3.16	10.3	-2.97
Cc1nc(CN2CCN(C(=O)c3cc(C4CC4)on3)CC2)cs1	-6.45	13	2.57	3.64	-0.686	5.68	4.45	-4.72	4.76	18.8	-6
C[C@@H]1C[C@@H]2CCN(C(=O)c3cnccn3)C[C@H]2O1	-2.4	-2.7	5.23	-2.15	-1.95	0.417	-0.592	3.34	1.98	-3.66	-0.0529
Cc1nnc(NCc2cccnc2N(C)C)c(C#N)c1C	-0.868	-5.41	-22.1	9.49	2.88	-4.25	-2.87	6.79	2.97	6.1	0.273
Cc1nn(C)c2c(N3CCN(C(=O)c4ccccc4)CC3)ncnc12	1.93	9.33	2.69	-1.85	-6.68	-10.4	12	12.3	8.47	12.8	-10.3
CCc1noc(CN(C)Cc2ccc(N3CCCCC3)cc2)n1	-2.48	2.6	0.261	13	3.83	15.2	13.5	5.54	-6.45	-8.64	-6.82
